# ± gives the standard deviation of the averaged measurements. In all, about 1,900 compounds were measured (“CD40L-induced NF-kB luciferase activity, plate-corrected, relative to DMSO (0) and IKK inhibitor VII (-100) controls”: median about 0.032, lowest 2% from about -26 on). Shown is part of a subset that was picked to be rich in the lowest values.
# Test system: BL2-NFkB-Luc
# Test: CD40L-induced NF-kB luciferase activity, plate-corrected, relative to DMSO (0) and IKK inhibitor VII (-100) controls (% normalized activity); higher = more NF-kB reporter activity (less inhibition)
# Conditions: 9.4 µM; stimulus: tCD40L 64 ng/ml; 4.5 h
# Procedure: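 BL2 B cells with a stable NF-kB response-element luciferase reporter (BL2-NFkB-Luc), 384-well. Cells were pre-incubated with compound at 9.4 uM for 1 h at 37 C, then stimulated with 64 ng/ml trimerized CD40L for 4.5 h; luciferase was read with Steady-Glo. Signal was normalised per plate in Genedata (median DMSO neutral control = 0, median IKK inhibitor VII at 50 uM = -100) with Assay Median plate-pattern correction; duplicate plates.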
row,Structure (SMILES),CD40L-induced NF-kB luciferase activity
1,COc1ccc(NC(=S)N2CCN(CCN3C(=O)c4cccc5cccc(c45)C3=O)CC2)cc1,1.19 ± 0.65
2,N#C/C(=C/c1ccccc1)C(=O)NCc1ccccc1,-1.8 ± 1.4
3,CC(=O)O[C@H]1CC[C@H]2[C@@H]3CCc4cc(O)ccc4[C@H]3CC[C@]12C,-3.39 ± 3.8
4,O=C(OCCN1CCOCC1)c1cccs1,-4.77 ± 5.6
5,COc1ccc(CN(CCC(c2ccc(F)cc2)C2CCOC(C)(C)C2)C(=O)c2ccco2)cc1 (configuration not stated),-4.2 ± 3.9
6,CCC(=O)c1ccc(OCc2ccc(C(=O)OC)cc2)cc1,47.3 ± 2.2
7,COc1ccc(-c2cc(=Nc3ccc(C)cc3)c3ccccc3o2)cc1,2.07 ± 3
8,Cc1cc(O)c(C(C)C)cc1C1(c2cc(C(C)C)c(O)cc2C)OC(=O)c2ccccc21,-36.1 ± 2.9
9,C[C@]12C=CC(=O)C=C1CCC1C3CC[C@](O)(C(=O)CO)[C@@]3(C)CC3OC312 (some centres not stated),-7.42 ± 5.5
10,COc1cc(C(=O)OCCn2c(=O)c3c(ncn3CCN(C)C)n(C)c2=O)cc(OC)c1OC,-3 ± 1.3
11,CC(=O)OCC(=O)[C@@]1(OC(C)=O)[C@@H](C)C[C@H]2[C@@H]3C[C@H](F)C4=CC(=O)C=C[C@]4(C)[C@@]3(F)[C@@H](O)C[C@@]21C,-17.3 ± 0.28
12,CCOc1ccc(C(=O)N2CCCC2C(=O)O)cc1 (configuration not stated),2.22 ± 8
13,O=S(=O)(CCc1nc2ccccc2[nH]1)c1ccc(Cl)cc1,-12.2 ± 1.3
14,CC(=O)OC1c2c(ccc3ccc(=O)oc23)OC(C)(C)C1OC(=O)CC(C)C (configuration not stated),-3.56 ± 6.5
15,C[C@]12CCC(=O)C=C1CC[C@@H]1[C@@H]2[C@@H](O)C[C@@]2(C)[C@H]1CC[C@]2(O)C(=O)CO,-24.3 ± 5.5
16,O=C(Nc1ccc(Oc2c(F)c(F)c(F)c(F)c2F)cc1)OC1CCN2Cc3ccccc3N=C12 (configuration not stated),-15.2 ± 2.6
17,COc1ccc(NC(=O)Nc2ccc(C(C)C)cc2)cc1,13.4 ± 0.33
18,Cn1nc(-c2ccc(Cl)cc2)nc2c(=O)n(C)c(=O)nc1-2,-95.22 ± 0.55
19,COc1ccc(CC(=O)Nc2cccc(C(=O)Nc3ccccc3C(=O)O)c2)cc1OC,-2.42 ± 3.4
20,O=C1c2ccccc2C2(c3ccccc3)NCCN12 (configuration not stated),1.37 ± 7
21,CC1CNCCN1S(=O)(=O)c1cccc2cnccc12 (configuration not stated),-26.1 ± 6.3
22,Cc1ccccc1-c1coc2cc(O)ccc2c1=O,4.65 ± 2.2
23,Cc1cnc(N)c2c(=O)oc3ccccc3c12,41.69 ± 0.28
24,Cc1ccccc1C(=O)Oc1ccc(Sc2ccc(O)cc2)cc1,2.2 ± 3.6
25,Cc1ccc(C(=O)NCCNC(=O)c2ccccc2)cc1,-2.5 ± 3.9
26,O=C(/C=C/c1ccco1)Nc1ccccc1C(=O)O,1.64 ± 1.8

row,Structure (SMILES),CD40L-induced NF-kB luciferase activity
1,O=C(O)CCSc1nc2ccccc2s1,-42.3 ± 0.52
2,CN(C)CCOc1ccccc1Cc1ccccc1,0.196 ± 5
3,O=S(=O)(NCCCCCNS(=O)(=O)c1ccccc1)c1ccccc1,-7.09 ± 9.8
4,Nc1nnc(CSCc2ccc(Cl)cc2Cl)s1,11.4 ± 2.5
5,Cc1ccc(C=NNc2nc(C(C)(C)C)cs2)o1,37 ± 13
6,O=C(c1cccc2ccccc12)C1CCCN(C(=O)CCN2CCCO2)C1 (configuration not stated),2.54 ± 2
7,COc1cc2c(cc1OC)C1(CCCCC1)CN(C)C2,-4.22 ± 0.72
8,CCOc1cc(C)cc2oc(=O)cc(-c3ccccc3)c12,3.93 ± 4.9
9,C[C@]12CCC(=O)C=C1CC[C@@H]1[C@@H]2[C@@H](O)C[C@@]2(C)[C@H]1CC[C@]2(O)C(=O)COC(=O)CCC(=O)O,-23.2 ± 7.1
10,Cc1cc(C=NO)c(C)n1-c1ccc(Br)cc1,-0.84 ± 0.39
11,CCCC(=O)O[C@]1(C(=O)CCl)[C@@H](C)C[C@H]2[C@@H]3CCC4=CC(=O)C=C[C@]4(C)[C@@]3(F)C(=O)C[C@@]21C,-27.9 ± 3.7
12,Cc1ccccc1NC(=O)c1c(C)cc(=O)oc1C,-17.1 ± 22
13,O=C1OC(Nc2ccc3c(c2)OCO3)c2ccccc21 (configuration not stated),-15.2 ± 0.48
14,CCCCC[C@H](O)/C=C/[C@@H]1[C@@H](CCCCCCC(=O)O)[C@@H](O)C[C@H]1O,-29.5 ± 5.2
15,O=C1CCCC(=O)C1=Cc1c[nH]c2ccccc12,-7.53 ± 0.79
16,COc1ccc(C2=CC(=O)C=CC2=O)cc1,-5.93 ± 5.3
17,CC(=O)OCC(=O)[C@@]1(O)CC[C@H]2[C@@H]3CCC4=CC(=O)CC[C@]4(C)[C@H]3[C@@H](O)C[C@@]21C,-31.1 ± 6.7
18,CC(=O)Oc1ccc(C2OC(=O)c3ccccc3N2C(C)=O)cc1 (configuration not stated),-32.9 ± 1
19,COC(=O)CCC(=O)CN,-0.0616 ± 1.1
20,COc1ccc(-c2coc3cc(OC(=O)N4CCOCC4)ccc3c2=O)cc1,5.32 ± 1.2
21,COC(=O)CSc1nc2ccc(N)cc2s1,0.507 ± 4.2
22,Nc1c(C(=O)c2ccccc2)oc2ccccc12,17.3 ± 8.5
23,CC(C)c1ccc(OCc2ccc(C(=O)O)o2)cc1,-32.6 ± 4.2
24,COc1cc(CNCCc2c[nH]c3ccccc23)cc(Cl)c1OCC(N)=O,-2.87 ± 1.6
25,O=C1OC(c2ccccc2)=C/C1=C/c1cccs1,30.9 ± 2.3
26,O=C(NCc1ccc(N2CCCC2=O)cc1)c1cccc(Cl)c1,0.303 ± 1.9

row,Structure (SMILES),CD40L-induced NF-kB luciferase activity
1,COc1ccc2c3c([nH]c2c1)C1(NCC3)C(=O)Nc2ccccc21 (configuration not stated),5.33 ± 6.5
2,Cc1cccc(Nc2ncccc2C(=O)O)c1C,-3.873 ± 0.016
3,O=C1OC(c2ccc(O)cc2)(c2ccc(O)cc2)c2ccccc21,0.943 ± 1.8
4,CC(C)[C@H]1CN(C)CCN1Cc1cn(C)nc1-c1cccc(Cl)c1,2.03 ± 0.42
5,O=C(NC1CCCCC1)c1cc2nc(-c3ccco3)cc(C(F)(F)F)n2n1,1.55 ± 1.8
6,Cc1c(OC(=O)CNC(=O)OC(C)(C)C)ccc2c3c(c(=O)oc12)CCC3,3.02 ± 3.5
7,CC(=O)C1=C(O)C(=O)N(CC(=O)O)C1c1ccccc1Cl (configuration not stated),3.2 ± 3.2
8,COc1ccccc1C1C(C#N)=C(N)Oc2c1oc(CO)cc2=O (configuration not stated),-1.31 ± 0.27
9,Nc1cnn(C2OC(CO)C(O)C2O)c(=O)n1 (configuration not stated),6.46 ± 4.2
10,CC(C)Oc1ccc(C2CC(=O)N(c3ccc(C(=O)O)cc3)C2=O)cc1 (configuration not stated),-3.94 ± 6.9
11,O=C(Nc1c(C(=O)O)[nH]c2ccccc12)NC1CCCCC1,-0.728 ± 0.3
12,COc1ccc2[nH]cc(C3N4CC5(C)CN3CC(C)(C4)C5=O)c2c1 (configuration not stated),2.08 ± 1.7
13,CCN(CC)CCCNC(=O)C1c2ccccc2Oc2ccccc21,-3.46 ± 0.27
14,CC1(C)Cc2ccccc2-c2nc(-c3ccccc3)oc(=O)c21,2.15 ± 0.84
15,COC(=O)c1[nH]c2ccc(C)cc2c1NC(=O)CN1CCc2cc(OC)c(OC)cc2C1,-5.22 ± 6.4
16,Cc1ccc(OCc2nc(-c3cccnc3)no2)cc1C,34.5 ± 7.5
17,OCC1(CCOc2ccccc2)CCN(CCCn2cccn2)CC1,-3.68 ± 2.7
18,CCOC(=O)c1cccc(C(=O)OCC)n1,-2.95 ± 2.1
19,O=C(NN=Cc1ccc([N+](=O)[O-])o1)c1ccc(O)cc1,-1.71 ± 0.97
20,Cc1cccc(N2C(=O)C3C(c4ccccc4)OC4(C(=O)c5ccccc5C4=O)C3C2=O)c1 (configuration not stated),-0.286 ± 0.72
21,c1ccc2c(c1)CCOC2CNCCCN1CCCCC1 (configuration not stated),-0.411 ± 1.1
22,COc1ccccc1/C=C/C(=O)OCCN1CCOCC1,2.92 ± 4.6
23,Cc1oc(C=NNC(=O)CC2(C)OCCO2)cc1Br,-0.742 ± 2.4
24,COC(=O)c1ccc(NC(=O)C23CCC(C)(C(=O)O2)C3(C)C)cc1 (configuration not stated),-0.16 ± 13
25,CC1(C)c2ccccc2N2CC(=O)N(CC(N)=O)C21C (configuration not stated),1.75 ± 1.9

# Source: the supplement of paper PMC3656093
